Bioassay records: PubChem BioAssay, The Scripps Research Institute Molecular Screening Center
Rows were chosen to be rich in hits. Some 2.3% of all compounds tested hit in one or more screens of this group.
CHO-K1 Ca PAM: M1 PAM counterscreen hit in parental CHO-K1 cells | ATP EC20, Fluo-8 calcium fluorescence; 0% at ATP EC20, 100% at ATP max | activation, % at 3 µM | 360,000 tested, 0.02% active;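 active = activation above the run cutoff, the mean activation of all test compounds plus 3 SD, cut at about 40% in these data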;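 also: peak over basal fluorescence ratio in a 140 s read after ATP addition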
M1 PAM: potentiates human M1 receptor response to acetylcholine. P11229. CHO-K1 hM1, Fluo-8 calcium fluorescence, ACh EC20; 0% = ACh EC20, 100% = maximal ACh. activation, % at 3 µM. 360,000 tested, 0.088% active. AID 588819; in the data active = activation above about 19%, passing the limit was not always enough
Target sequence (P11229 whole entry, looked up): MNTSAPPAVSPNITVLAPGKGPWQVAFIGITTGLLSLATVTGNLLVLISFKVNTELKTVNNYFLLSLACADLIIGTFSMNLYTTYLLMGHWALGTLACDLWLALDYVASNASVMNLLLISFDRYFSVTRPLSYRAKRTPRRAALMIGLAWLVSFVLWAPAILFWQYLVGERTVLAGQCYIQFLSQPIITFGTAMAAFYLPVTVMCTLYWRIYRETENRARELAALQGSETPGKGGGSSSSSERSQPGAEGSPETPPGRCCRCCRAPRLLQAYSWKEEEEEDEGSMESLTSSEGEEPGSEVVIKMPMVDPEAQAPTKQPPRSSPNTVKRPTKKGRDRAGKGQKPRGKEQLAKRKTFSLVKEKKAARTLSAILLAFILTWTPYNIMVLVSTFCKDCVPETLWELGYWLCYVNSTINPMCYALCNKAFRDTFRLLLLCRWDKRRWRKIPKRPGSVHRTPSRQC
M1 antag: blocks human M1 muscarinic receptor | P11229 | CHO-K1 hM1, Fluo-8 calcium fluorescence, ACh EC80 antagonist | inhibition, % at 3 µM | 360,000 tested, 1.3% active | AID 588852;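 active = percent inhibition above its own plate's cutoff, namely the mean of that plate's compound wells plus 3 SD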;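 also: peak over basal fluorescence ratio during 140 s after agonist addition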
CHO-K1 Ca antag: nonselective inhibitor or artifact in parental CHO-K1 cells. 360,000 tested, 0.6% active. inhibition, % at 3 µM. ATP-induced calcium, Fluo-8 fluorescence;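 active = inhibition above a per-plate cutoff, the plate's mean sample inhibition plus 3 SD, cut at about 24% in these data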
CHO-K1 Ca ag: nonselective activator or artifact in parental CHO-K1 cells; Fluo-8 calcium fluorescence; scaled to maximal ATP response, vehicle zero; activation, % at 3 µM; 360,000 tested, 0.48% active; AID 602248; in the data active = activation above about 15%;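 also: untransfected CHO-K1 host cells lacking M1 receptor as counterscreen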
CHRM1 agonist: agonists of human M1 muscarinic receptor | CHO-K1 hM1, Fluo-8 calcium fluorescence, agonist mode; 0% DMSO, 100% acetylcholine EC100 | P11229 | 360,000 tested, 0.33% active | AID 588814 | activation, % at 3 µM;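 active = activation above the run's mean compound activation plus 3 SD, cut at about 16% in these data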;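 also: peak over basal fluorescence ratio within a 140 s kinetic read after compound addition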
Numbers stand for hits; ! = not confirmed by another sample.

`NNC(=O)c1sccc1OCc1ccc(F)cc1` gave CHO-K1 Ca PAM inactive, M1 PAM inactive, M1 antag inactive, CHO-K1 Ca antag inactive, CHO-K1 Ca ag inactive and CHRM1 agonist inactive.
c1ccc(-c2nnc(C3CC(c4ccncc4)=NO3)o2)cc1 (stereo not drawn) was read as CHO-K1 Ca PAM inactive, M1 PAM inactive, M1 antag inactive, CHO-K1 Ca antag inactive, CHO-K1 Ca ag inactive and CHRM1 agonist inactive.
For CC/C(=N\NC(=O)CCC(=O)NCc1ccccc1)c1ccc(O)cc1 the results were CHO-K1 Ca PAM inactive, M1 PAM inactive, M1 antag inactive, CHO-K1 Ca antag inactive, CHO-K1 Ca ag inactive and CHRM1 agonist inactive.
For O=C(CCCCN1CCCCC1)c1ccccc1 the results were CHO-K1 Ca PAM inactive, M1 PAM inactive, M1 antag inactive, CHO-K1 Ca antag inactive, CHO-K1 Ca ag inactive and CHRM1 agonist inactive.
Screening CCc1noc(C)c1C(=O)NNC(=O)COc1ccc(Br)cc1 returned CHO-K1 Ca PAM inactive, M1 PAM inactive, M1 antag inactive, CHO-K1 Ca antag inactive, CHO-K1 Ca ag inactive and CHRM1 agonist inactive.
Screening C=CCc1cccc2cc(C(=O)NCc3cccnc3)c(=O)oc12 returned CHO-K1 Ca PAM inactive, M1 PAM inactive, M1 antag 36, CHO-K1 Ca antag inactive, CHO-K1 Ca ag inactive and CHRM1 agonist inactive.
Screening N#CC1=C(N2CCCCC2)c2cc3c(n2C1=O)CCCC3 returned CHO-K1 Ca PAM inactive, M1 PAM inactive, M1 antag 35, CHO-K1 Ca antag inactive, CHO-K1 Ca ag inactive and CHRM1 agonist inactive.
For C[C@@H]1CC2OC(=O)[C@@]3(C)C(=O)CC[C@@](C)(C23)[C@@]1(O)CCc1ccoc1 (stereo partly drawn) the results were CHO-K1 Ca PAM inactive, M1 PAM inactive, M1 antag inactive, CHO-K1 Ca antag inactive, CHO-K1 Ca ag inactive and CHRM1 agonist inactive.
`Cc1nnc(SCC(=O)N2c3ccccc3CC2C)[nH]c1=O` (stereo not drawn) gave CHO-K1 Ca PAM inactive, M1 PAM inactive, M1 antag inactive, CHO-K1 Ca antag inactive, CHO-K1 Ca ag inactive and CHRM1 agonist inactive.
For COc1cccc(CN2CCCC(C(=O)Nc3ccc(-c4cscn4)cc3)C2)c1 (stereo not drawn) the results were CHO-K1 Ca PAM inactive, M1 PAM inactive, M1 antag 35, CHO-K1 Ca antag inactive, CHO-K1 Ca ag inactive and CHRM1 agonist inactive.
Screening O=[N+]([O-])c1ccccc1/C=N\N1CCN(c2ccccc2)CC1 returned CHO-K1 Ca PAM inactive, M1 PAM inactive, M1 antag inactive, CHO-K1 Ca antag inactive, CHO-K1 Ca ag 28 and CHRM1 agonist inactive.
COc1ccc(OC)c(NC(=O)C2C3C=CC(C3)C2C(=O)NCc2cccnc2)c1 (stereo not drawn) was read as CHO-K1 Ca PAM inactive, M1 PAM inactive, M1 antag inactive, CHO-K1 Ca antag inactive, CHO-K1 Ca ag inactive and CHRM1 agonist inactive.
`COc1ccc(C(=O)Nc2ccccc2Cc2ccccc2)c(OC)c1` gave CHO-K1 Ca PAM 52, M1 PAM inactive, M1 antag inactive, CHO-K1 Ca antag inactive, CHO-K1 Ca ag inactive and CHRM1 agonist inactive.
Screening O=C(O)c1cccc(NC(=O)c2cccc(S(=O)(=O)N3CCc4ccccc43)c2)c1 returned CHO-K1 Ca PAM inactive, M1 PAM inactive, M1 antag inactive, CHO-K1 Ca antag inactive, CHO-K1 Ca ag inactive and CHRM1 agonist inactive.
For Cc1nc2ccccc2cc1OCc1ccccc1 the results were CHO-K1 Ca PAM inactive, M1 PAM inactive, M1 antag 18, CHO-K1 Ca antag inactive, CHO-K1 Ca ag inactive and CHRM1 agonist inactive.
For CCN(c1cccc(C)c1)C(C(=O)Nc1ccc(OC)cc1)c1cc2c(cc1[N+](=O)[O-])OCO2 (stereo not drawn) the results were CHO-K1 Ca PAM inactive, M1 PAM inactive, M1 antag inactive, CHO-K1 Ca antag inactive, CHO-K1 Ca ag inactive and CHRM1 agonist inactive.
Screening Cc1nc2ccccc2n1Cc1ccc(Br)cc1 returned CHO-K1 Ca PAM inactive, M1 PAM inactive, M1 antag inactive, CHO-K1 Ca antag 31, CHO-K1 Ca ag inactive and CHRM1 agonist inactive.
For COc1ccc(OCC(=O)Nc2ccc3c(c2)nc(CCN2CCN(c4ccccn4)CC2)n3C)cc1 the results were CHO-K1 Ca PAM inactive, M1 PAM inactive, M1 antag 64, CHO-K1 Ca antag inactive, CHO-K1 Ca ag inactive and CHRM1 agonist inactive.
`O=C(COC(=O)Cc1ccc(F)cc1)NC1CCS(=O)(=O)C1` (stereo not drawn) gave CHO-K1 Ca PAM inactive, M1 PAM inactive, M1 antag inactive, CHO-K1 Ca antag inactive, CHO-K1 Ca ag inactive and CHRM1 agonist inactive.
For CC(C)CN(C(=O)CN(C)C(=O)c1ccco1)c1c(N)n(CC(C)C)c(=O)[nH]c1=O the results were CHO-K1 Ca PAM inactive, M1 PAM inactive, M1 antag inactive, CHO-K1 Ca antag inactive, CHO-K1 Ca ag inactive and CHRM1 agonist inactive.
CC(=O)Nc1ccc(CN2CCCC(C(=O)c3ccc(C(F)(F)F)cc3)C2)cc1 (stereo not drawn) was read as CHO-K1 Ca PAM inactive, M1 PAM inactive, M1 antag 50.9, CHO-K1 Ca antag inactive, CHO-K1 Ca ag inactive and CHRM1 agonist inactive.
`CC(C)Cc1ccc(C(=O)NCCOc2ccccc2)o1` gave CHO-K1 Ca PAM inactive, M1 PAM inactive, M1 antag inactive, CHO-K1 Ca antag inactive, CHO-K1 Ca ag inactive and CHRM1 agonist inactive.
S=c1nc(-c2cc(Cl)ccc2Cl)[nH][nH]1 was read as CHO-K1 Ca PAM inactive, M1 PAM inactive, M1 antag inactive, CHO-K1 Ca antag 26, CHO-K1 Ca ag inactive and CHRM1 agonist inactive.
`C[C@@H](CN1C2=NC[C@H](Cc3ccccc3)N2C[C@H]1Cc1ccc(O)cc1)NC(=O)CCC1CCCCC1` gave CHO-K1 Ca PAM inactive, M1 PAM inactive, M1 antag 40, CHO-K1 Ca antag inactive, CHO-K1 Ca ag inactive and CHRM1 agonist inactive.
For COc1ccc(C(=O)Nc2cc(C)nn2-c2cccc(F)c2)cc1OC the results were CHO-K1 Ca PAM inactive, M1 PAM inactive, M1 antag inactive, CHO-K1 Ca antag inactive, CHO-K1 Ca ag inactive and CHRM1 agonist inactive.
Screening CCS(=O)(=O)c1ccc2oc(SCC(=O)Nc3ccc(OC)cc3OC)nc2c1 returned CHO-K1 Ca PAM inactive, M1 PAM inactive, M1 antag inactive, CHO-K1 Ca antag inactive, CHO-K1 Ca ag inactive and CHRM1 agonist inactive.
For CCc1ccccc1NC(=O)c1ccc(CN2CCC(Cc3ccccc3)CC2)cc1 the results were CHO-K1 Ca PAM inactive, M1 PAM inactive, M1 antag 38, CHO-K1 Ca antag inactive, CHO-K1 Ca ag inactive and CHRM1 agonist inactive.
Screening CCCCn1c(-c2ccc(Cl)cc2)nc2c(=O)n(C)c(=O)[nH]c21 returned CHO-K1 Ca PAM inactive, M1 PAM inactive, M1 antag inactive, CHO-K1 Ca antag inactive, CHO-K1 Ca ag inactive and CHRM1 agonist inactive.
`Cc1cc(C)c2nc(N3CCC(C(=O)NCCCN4CC(C)CC(C)C4)CC3)sc2c1` (stereo not drawn) gave CHO-K1 Ca PAM inactive, M1 PAM inactive, M1 antag 81.7, CHO-K1 Ca antag inactive, CHO-K1 Ca ag inactive and CHRM1 agonist inactive.
For Cc1ccc(N(C(=O)C2CCCC2)C2C=CS(=O)(=O)C2)cc1 (stereo not drawn) the results were CHO-K1 Ca PAM inactive, M1 PAM inactive, M1 antag inactive, CHO-K1 Ca antag inactive, CHO-K1 Ca ag inactive and CHRM1 agonist inactive.
